Sampled rows, rich in hits. Any-hit rate of the full collection: about 11%.
JMJD2A Tudor: inhibitors of human JMJD2A Tudor domain; O75164; AlphaScreen JMJD2A-Tudor / H3K4me3 peptide binding; Potency, µM (titrated, usually from 114 µM), inactives show top-dose activity change, negative = inhibition, hits mostly inhibitors; 390,000 tested, 4.4% active; AID 504339; also: % is scaled to controls: 0 for no effect and ±100 for the full control effect; nearly all actives have a fitted effect of over 50% in size
L3MBTL1 block: inhibitors of human L3MBTL1; 230,000 tested, 0.66% active; Potency, µM (series often up to 57.1 µM), inactives show at the top dose activity, negative = inhibition, usual class: inhibitors; AlphaScreen L3MBTL1–H3K9me1 peptide binding; Q9Y468; also: % is scaled to controls: 0 for no effect and ±100 for the full control effect; nearly all actives have a fitted effect of over 60% in size
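L3MBTL1 (50 nM) pre-complexed 30 min with biotinylated H3(1-15)K9me1 peptide (75 nM), then compounds added for 30 min at room temperature; AlphaScreen streptavidin donor/nickel chelate acceptor beads (10 ug/mL final) read after 30 min dark incubation.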
HP1b binding inh: HP1-beta chromodomain-methylated histone interaction inhibition. P83916. AlphaScreen HP1-beta / biotin-H3K9me3 peptide binding. Potency, µM (doses to about 114 µM), for inactives: at the highest dose activity change, negative = inhibition, most hits filed as inhibitors. 390,000 tested, 0.56% active; also: nearly all actives have a fitted effect of over 70% in size
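Compound inhibition of the preformed complex between 50 nM HP1-beta and 50 nM biotinylated H3K9me3 peptide was read by AlphaScreen. Buffer was PBS pH 7.4 with 0.01% Tween-20. Incubations ran 30 min at room temperature, with 10 ug/mL donor/acceptor beads.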
G9a block: inhibitors of human histone lysine methyltransferase G9a; G9a H3K9 monomethylation, AlphaScreen, 2 h; Potency, µM (top dose mostly 102 µM), for the others: at the top dose activity, negative = inhibition, usual class: inhibitors; Q96KQ7; 350,000 tested, 8.8% active; AID 504332; also: % is scaled to controls: 0 for no effect and ±100 for the full control effect; nearly all actives have a fitted effect of over 75% in size
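Compounds were preincubated with 20 nM G9a for 15 min, after which biotinylated H3K9 peptide (500 nM) and SAM (20 uM) started a 2 h room-temperature reaction. Monomethylated product was quantified by antibody-based AlphaScreen chemiluminescence.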
BAZ2B block: BAZ2B (human) inhibition | Q9UIF8 | AlphaScreen BAZ2B-H3K14Ac peptide displacement | Potency, µM (titrated, usually from 114 µM), without a hit: at the highest dose activity change, negative = inhibition, most hits filed as inhibitors | 360,000 tested, 4.4% active | AID 504333; also: % is scaled to controls: 0 for no effect and ±100 for the full control effect; nearly all actives have a fitted effect of over 60% in size
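Inhibition is scored as reduced AlphaScreen emission. The BAZ2B/b-H3(5-23)K14Ac complex (50 nM each) in PBS pH 7.4, 0.01% Tween-20 meets compound (up to 110 uM) for 30 min at RT before bead addition.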
Starred values were filed as active, the others as inactive; ? = inconclusive; . = no result given; ! = repeats disagree; [ ] = remark or other dose. Calls follow the shape of the dose curve; as a rule, active = well fitted inhibition curve with a large enough effect; inconclusive = small, poorly fitted or top-dose-only effect; inactive = no such curve, though single readings can be large or run the other way. Potency is read from the fitted curve at half-maximal effect.

SMILES	JMJD2A Tudor	L3MBTL1 block	HP1b binding inh	G9a block	BAZ2B block
O=C(c1ccc2c(=O)n(CCc3ccccc3)c(=O)[nH]c2c1)N1CCN(C(=O)c2ccco2)CC1	-7%	.	31%	.	.
CCC[C@H]1C[C@H](C(=O)N[C@H]([C@@H]2O[C@H](SC)[C@@H](O)[C@H](O)[C@@H]2O)[C@H](C)O)N(C)C1	.	.	.	15%[21.5 µM]	.
Cc1cc(C)c2c(N)c(C(=O)NCC3CCCCC3)sc2n1	9%	.	64%	?	9%
CNC(=S)NNc1nc(N2CCOCC2)nc(N2CCOCC2)n1	25µM*	12%	?	?	-7%
Cc1cc(C(=O)N/N=C/c2cccc([N+](=O)[O-])c2O)n[nH]1	50µM*	?	31%	23%[59 µM]	32µM*
COc1ccc(Br)cc1CNC(=O)C1CCN(c2nnc(-n3cccc3CNc3ccc(C)cc3)s2)CC1	-17%	.	21%	-2%[59 µM]	-28%
CCN(CC)c1ccc(/C=C2\NC(=O)NC2=O)cc1	-16%	-4%	7%	-17%	-4%
CCN1CCN(c2ccc(S(=O)(=O)N3CCCCC3)cc2NC(=O)/C=C/c2ccc(OC(F)F)cc2)CC1	-34%	-18%	-15%	14µM*	4%
Cc1ccc(OCC(O)CN2CCN(c3ccccc3)CC2)cc1 (stereo not given)	-19%	-11%	10%	19%	-7%
COc1cc(-c2nc(S(=O)(=O)c3ccc(C)cc3)c(N(C)C)o2)cc(OC)c1OC	?	1%	-17%	3.5µM*	?
CC(=O)c1cc(-c2ccccc2)n(CC(=O)N2CCN(C3CCCC3)CC2)c1C	12%[11.4 µM]	-6%	-14%	7%[12.7 µM]	50µM*
CCSc1ncc(/C=N/Nc2ccc(Cl)cc2)n1C	56µM*	-14%	40µM*	?	35µM*
CCNC(=O)CC1S/C(=N/N=C(\C)c2ccccc2)NC1=O (stereo not given)	?	7%	20%	47%	-25%
O=C(NCCCN1CCCC1=O)c1ccc2c(=O)n(-c3ccc(F)cc3)c(=S)[nH]c2c1	.	6%	.	32µM*	-15%
Cc1ccc(C(=O)NNC2=Nc3cccc4cccc2c34)cc1	-21%	-17%	28%	17%	4%
CC1CC(C)CN(c2oc(Cc3ccccc3)nc2C#N)C1 (stereo not given)	?	?	?	11µM*	14µM*
CC(=O)Nc1cccc(/C(C)=N/Nc2ccc(S(=O)(=O)Nc3ccccc3C(=O)O)cc2[N+](=O)[O-])c1	35µM*	.	?	.	.
Cc1ccc2c(c1)c(C)c(C)n2CC(O)Cn1nc(C)c(Br)c1C (stereo not given)	50µM*	-10%	-36%	?	45µM*
O=C(NCc1ccc(F)cc1)c1c(O)nc2ccccn2c1=O	8%	.	46%	14%[59 µM]	-2%
Cc1ccc2c(-c3csc(N)n3)c[nH]c2c1	.	.	.	45µM*	-27%
C=CCc1ccccc1OCC(O)CN1CCN(c2ccccc2OC)CC1 (stereo not given)	-23%	-6%	7%	-1%[59 µM]	-32%
COC(=O)c1ccc(NC(=O)c2ccc3c(c2)NC(=O)C2CCCN32)cc1 (stereo not given)	.	?	.	10µM*	50µM*
CC(c1ccc(F)cc1)n1cc(C(=O)NCCN(C)C)nn1 (stereo not given)	4%	9%	55%	45µM*	-36%
c1ccc(-c2nc3ccccn3c2NCc2ccc3c(c2)OCO3)cc1	?	-7%	-18%	?	?
CCOc1ccc(NC(=O)Cn2c(=O)n(Cc3ccco3)c(=O)c3ccc(C(=O)NC4CCCC4)cc32)cc1	-12%	.	20%	9%[59 µM]	.
COc1ccc(-n2c(COc3ccccc3)n[nH]c2=S)cc1	50µM*	-4%[2.29 µM]	32%	14%[0.501 µM]	-2%

Screening data: PubChem, National Center for Advancing Translational Sciences (NCATS)
